Assay results published in PubChem BioAssay (EPA / NIEHS).
Inconclusive results are not listed. Active and inactive are the calls of the source. Rule for the calls: active = hit-call score of the fitted dose curve at least 0.9, where 1 is the maximum; inconclusive = response in the unintended direction; inactive = score below 0.9.

Target: Steroid hormone receptor ERR1 (Homo sapiens) (UniProt P11474)
Experiment: ATG_ERRa_TRANS: Attagene TRANS-FACTORIAL HepG2 Assay for human Estrogen-Related Receptor alpha (ERRa) (AID 2282971)
Conditions: HepG2 Attagene TRANS reporter, ERRa transactivation
Method: ATG_TRANS is a cell-based, multiplexed-readout assay that uses HepG2, a human liver cell line, with measurements taken at 24 hours after chemical dosing in a 24-well plate.ATG_ERRa_TRANS is one of 30 assay component(s) measured or calculated from the ATG_TRANS assay. It is designed to make measurements of mRNA induction, a form of inducible reporter, as detected with fluorescence intensity signals by Reverse transcription polymerase chain reaction (RT-PCR) and Capillary electrophoresis technology.Data from the assay component ATG_ERRa_TRANS was analyzed into 1 assay endpoint. This assay endpoint, ATG_ERRa_TRANS, was analyzed in the positive analysis fitting direction relative to DMSO as the negative control and baseline of activity. Using a type of inducible reporter, measures of mRNA for gain-of-signal activity can be used to understand the reporter gene at the transcription factor-level as they relate to the gene ESRRA. Furthermore, this assay endpoint can be referred to as a primary readout, because this assay has produced multiple assay endpoints where this one serves a reporter gene function. To generalize the intended target to other relatable targets, this assay endpoint is annotated to the nuclear receptor intended target family, where the subfamily is steroidal.
Human liver HepG2 cells are transiently transfected with multiple reporter transcription units (MRTUs) in 6-well plates using FuGene 6 reagent (Roche; 3 ml FuGene/1 mg DNA). The MRTU constructs are regulated by a cis-regulating element (promoter). […] A major difference between the CIS and TRANS system is that in CIS activities of endogenous TFs are measured, whereas the TRANS assay evaluates changes in activities of exogenous, chimeric NR-Gal4 proteins. […] At the end of 24 hour incubation, total RNA was isolated using TriZol reagent (Invitrogen). The isolated RNA is then reverse-transcribed using oligo(dT) primer and Mo-MLV reverse transcriptase (Invitrogen) with DNAse I (Ambion) treatment for 30 min. The one-tenth of the produced cDNA was amplified by PCR using Taq DNA polymerase (Invitrogen) and two reporter sequence-specific primers. The PCR products were fluorescently labeled by primer extension with 6-arboxyfluorescein (6-FAM) 5'-labeled reporter sequence-specific primer (2 min at 95 C, 20 s at 68 C and 10 min at 72 C) and these products were digested with 5U of HpaI (New England Biolabs) for 2h at 37 C. The fragments were purified using Qiaquick PCR columns (Qiagen), analyzed on an ABI 3130xL genetic analyzer (Applied Biosystems) with peak positions identified by using a set of X-rhodamine (ROX)-labeled MapMarker1000 molecular weight standards (BioVentures). The raw capillary electrophoresis data was processed using Attagraph software (Attagene).

Sequence of Steroid hormone receptor ERR1 (Homo sapiens) (P11474 whole entry, looked up): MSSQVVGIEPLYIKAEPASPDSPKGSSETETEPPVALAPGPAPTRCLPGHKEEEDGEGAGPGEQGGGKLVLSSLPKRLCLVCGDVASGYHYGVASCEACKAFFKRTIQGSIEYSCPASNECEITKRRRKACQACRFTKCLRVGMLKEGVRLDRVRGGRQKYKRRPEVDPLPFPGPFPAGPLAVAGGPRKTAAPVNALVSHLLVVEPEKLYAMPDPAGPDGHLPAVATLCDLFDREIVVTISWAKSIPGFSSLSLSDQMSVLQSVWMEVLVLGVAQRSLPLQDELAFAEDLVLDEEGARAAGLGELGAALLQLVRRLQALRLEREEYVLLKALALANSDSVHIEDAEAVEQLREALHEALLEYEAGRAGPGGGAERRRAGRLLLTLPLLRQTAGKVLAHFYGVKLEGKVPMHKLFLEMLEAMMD

Structure (SMILES)	outcome
CCCCOCN(C(=O)CCl)c1c(CC)cccc1CC	inactive
CCOc1cc(C(C)(C)C)ccc1C1COC(c2c(F)cccc2F)=N1 (configuration not stated)	inactive
OC(c1ccc(Cl)cc1)(c1ccc(Cl)cc1)C(Cl)(Cl)Cl	inactive
C=C(C)CN(CC)c1c([N+](=O)[O-])cc(C(F)(F)F)cc1[N+](=O)[O-]	inactive
N#CN=C1SCCN1Cc1ccc(Cl)nc1	inactive
COc1cc(Cl)c(OC)cc1Cl	inactive
CCNC(=O)NC(=O)C(C#N)=NOC	inactive
COC(=O)c1c(C(F)F)nc(C(F)(F)F)c(C2=NCCS2)c1CC(C)C	inactive
CC(C)Nc1nc(Cl)nc(NC(C)C)n1	inactive
O=C1C2CC=CCC2C(=O)N1SC(Cl)(Cl)Cl (configuration not stated)	inactive
N#Cc1c[nH]cc1-c1cccc2c1OC(F)(F)O2	inactive
Cn1c(-c2ccccc2)cc(-c2ccccc2)[n+]1C	inactive
CC(C)Oc1cccc(NC(=O)c2ccccc2C(F)(F)F)c1	inactive
Cc1cc(C)nc(Nc2ccccc2)n1	inactive
CS(=O)(=O)c1cc(C(F)(F)F)ccc1C(=O)c1cnoc1C1CC1	inactive
CC(C)NC(=O)N1CC(=O)N(c2cc(Cl)cc(Cl)c2)C1=O	inactive
CCSC(=O)N1CCCCCC1	inactive
COCC(=O)N(c1c(C)cccc1C)C(C)C(=O)OC (configuration not stated)	inactive
COP(=S)(OC)Oc1ccc([N+](=O)[O-])c(C)c1	inactive
CC(C)N1C(=O)c2ccccc2NS1(=O)=O	inactive
Nc1c(Cl)c(F)nc(OCC(=O)O)c1Cl	inactive
O=C(Nc1ccccc1-c1ccc(Cl)cc1)c1cccnc1Cl	inactive
CCOc1nc(C(Cl)(Cl)Cl)ns1	inactive
CCC(C)n1c(=O)[nH]c(C)c(Br)c1=O (configuration not stated)	inactive
COC(=O)N(C(=O)N1CO[C@@]2(C(=O)OC)Cc3cc(Cl)ccc3C2=N1)c1ccc(OC(F)(F)F)cc1	inactive
COC(=O)NS(=O)(=O)c1ccc(N)cc1	inactive
CCCCC(C#N)(Cn1cncn1)c1ccc(Cl)cc1 (configuration not stated)	inactive
